# According to PubChem BioAssay:
# Experiment: anti-His antibody binders, primary screen, artefact control for SMM control protein annotation, biochemical, small-molecule microarray, 635 nm fluorescence (AID 1128);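 also: score merges feature fluorescence with signal-to-noise for each printed compound spot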
# Details: anti-His Alexa647 antibody binding, higher = more signal
row,Compound,composite z-score
1,CON=C(C)CCN1CCCCc2nc(C)c(C)cc21,0.229
2,CCOC(=O)[C@H](Cc1ccccc1)NC(=O)CCC1CC(OC(=O)NCc2cccc3ccccc23)CC2(CCCC(COC(=O)NCC3CCCCC3)O2)O1 (stereo partly drawn),1.05
3,CO[C@H]1COC(=O)CCC[C@H](C)[C@@H](OC)COC(=O)CC=C[C@@H]1C,1.36
4,C[C@H]1C=CCC(=O)OC[C@H](C)C(=O)N2CCC[C@H]2C(=O)OC1,-0.637
5,CC(=O)OC[C@H]1O[C@H](CCON=C(C)C)C=C[C@@H]1OC(C)=O,1.56
6,CC(C)[C@@H](OCc1ccccc1)[C@H](C)C=NO[C@@H](C)c1cn([C@H](CO)Cc2ccccc2)nn1,0.08
7,O=C1C2=CC[C@H]3C(=O)N(C4CCCCC4)C(=O)[C@H]3[C@H]2[C@H](O)[C@@H]2O[C@H]12,-0.242
8,CC(C)(C)N1C(=O)[C@H]2[C@H]3[C@H](O)[C@H](O)CC(=NNC(=O)OCc4ccccc4)[C@H]3CC[C@H]2C1=O,0.758
9,CC(C)(C)N1C(=O)[C@H]2[C@H]3[C@H](O)[C@H](O)CC(=NNC(=O)OCc4ccccc4)[C@@H]3CC[C@H]2C1=O,0.0938
10,O=C1C2=CC[C@H]3C(=O)N(C[C@@H]4CCCO4)C(=O)[C@H]3[C@H]2[C@H](O)[C@@H]2O[C@H]12,0.286
11,CO[C@@H]1C=CCC(=O)N[C@@H](C)C(=O)OC[C@@H](NS(=O)(=O)c2ccc(C)cc2)[C@H](C)C=CCC(=O)OC[C@H]1C,-0.605
12,C[C@@H]1CC[C@@H](C(=O)O)N[C@H]1c1cccc(N2CCOCC2)c1,0.06
13,CO[C@@H]1COC(=O)[C@@H]2CCCN2C(=O)[C@@H](C)COC(=O)CCC[C@H]1C,0.176
14,O=C1[C@H]2[C@H]3[C@H](O)[C@H](O)CC(=NOC[C@@H](O)COCc4ccco4)[C@@H]3CC[C@H]2C(=O)N1C1CCCCC1,0.0182
15,CC(CCC(=O)OC[C@H]1O[C@H](C#Cc2ccccc2)C=C[C@@H]1Oc1ccc(C)cc1)=NO[C@H](C)c1cn([C@@H]2COC[C@H]2O)nn1,0.254
16,C[C@H]1CC[C@H]2C(=O)N[C@H](Cc3ccccc3)C(=O)N2[C@@H]1c1ccccc1,-0.106
17,CC(=O)OC[C@H]1O[C@H](CC=NO[C@H](C)c2cn([C@@H]3COC[C@H]3O)nn2)C=C[C@@H]1OC(C)=O,0.606

row,Compound,composite z-score
1,O=C1CCCC=C1C(O)COCc1ccccc1 (stereo not drawn),0.195
2,COc1ccc(COC(=O)NN=C2C[C@@H](O)[C@@H](O)[C@@H]3[C@@H]4C(=O)N(C5CCCCC5)C(=O)[C@@H]4CC[C@@H]23)cc1,0.123
3,COC(=O)CC=C[C@@H](C)[C@@H](C=NOC[C@@H](O)COCc1ccco1)OC,1.46
4,O=C1[C@H]2[C@H]3[C@H](O)[C@H](O)CC(=NO[C@@H]4O[C@H](CO)[C@@H](O)[C@H](O)[C@H]4O)[C@@H]3CC[C@H]2C(=O)N1C[C@@H]1CCCO1,0.142
5,O=C1[C@H]2[C@H]3[C@H](O)[C@H](O)CC(=NOC[C@@H](O)COCc4ccco4)[C@@H]3CC[C@H]2C(=O)N1Cc1ccccc1,0.381
6,CCOC(=O)[C@H](Cc1ccccc1)NC(=O)CCC1CC(OC(=O)NCCc2ccc(F)cc2)CC2(CCCC(COC(=O)NCc3cccc(C(F)(F)F)c3)O2)O1 (stereo partly drawn),0.554
7,O=C1C=C[C@@H](O)[C@@H]2[C@@H]3C(=O)N(C4CCCCC4)C(=O)[C@@H]3CC[C@@H]12,0.575
8,CCN1C(=O)[C@H]2[C@@H]3C(=CC[C@H]2C1=O)C(=O)[C@H]1O[C@H]1[C@H]3O,1.21
9,CCOC(=O)[C@H](Cc1ccccc1)NC(=O)CCC1CC(OC(=O)NCc2ccc3c(c2)OCO3)CC2(CCCC(COC(=O)NCCOc3ccccc3)O2)O1 (stereo partly drawn),0.777
10,CCN1C(=O)[C@H]2[C@H]3[C@H](O)[C@H](O)CC(=NO[C@H](C)c4cn([C@H](CO)Cc5ccccc5)nn4)[C@@H]3CC[C@H]2C1=O,3.76
11,COC(OC)[C@@H](C)[C@H](OC)[C@@H](C)[C@H](OC)c1ccccc1,-0.504
12,CO[C@@H]1COC(=O)[C@H](CCSC)NC(=O)CC=C[C@@H](C)COC(=O)[C@@H]2CCCN2C(=O)CC=C[C@H]1C,0.0289
13,CC(C)=NO[C@H](C)c1cn([C@@H]2COC[C@H]2O)nn1,0.106
14,CC(C)=NOC(C)CN1CCCc2nc(C)c(C)cc21 (stereo not drawn),-0.0115
15,CC#CCOCCC=C1c2ccccc2[C@@H](OC)[C@@H]1C,1.79
16,O=C1[C@H]2[C@H]3[C@H](O)[C@H](O)CC(=NO[C@@H]4O[C@H](CO)[C@@H](O)[C@H](O)[C@H]4O)[C@H]3CC[C@H]2C(=O)N1C[C@@H]1CCCO1,-0.0286
